The source of these data is PubChem BioAssay AID777 (Sanford-Burnham Center for Chemical Genomics, 2007).

Hit rate of the full screen: of about 96,000 compounds, about 19,000 (20%) were called active. Not all results are given here. Values without a mark were called inactive.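 How the source made its calls: active means blocking of liver enzyme CYP2C9 beyond about 50% at 5 µM (limit read from the data); inactive means the rest.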

For the test, the target named is Cytochrome P450 2C9 (Homo sapiens) (UniProt P11712). Description: blockers of cytochrome P450 2C9 activity – biochemical, luminescence, ADME assay, primary screen (AID 777). Particulars: CYP2C9 Supersomes, luciferin-H conversion, at 5 µM, stronger effect = higher value.
Sequence of Cytochrome P450 2C9 (Homo sapiens) (P11712 whole entry, looked up): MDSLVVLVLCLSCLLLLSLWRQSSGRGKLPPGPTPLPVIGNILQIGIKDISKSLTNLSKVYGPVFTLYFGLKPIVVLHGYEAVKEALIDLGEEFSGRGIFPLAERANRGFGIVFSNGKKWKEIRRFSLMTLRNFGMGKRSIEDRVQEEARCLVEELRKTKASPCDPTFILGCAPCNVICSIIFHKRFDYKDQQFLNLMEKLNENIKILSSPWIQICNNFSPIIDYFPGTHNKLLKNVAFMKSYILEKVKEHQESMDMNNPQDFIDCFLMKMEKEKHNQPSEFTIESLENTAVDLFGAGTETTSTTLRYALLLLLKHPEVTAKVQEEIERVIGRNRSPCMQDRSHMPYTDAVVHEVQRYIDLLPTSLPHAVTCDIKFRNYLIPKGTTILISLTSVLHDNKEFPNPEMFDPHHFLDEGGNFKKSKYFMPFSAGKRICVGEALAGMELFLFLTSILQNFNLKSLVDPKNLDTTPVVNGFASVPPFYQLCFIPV
Regarding `COc1cccc(N2CCN(C3CC(=O)N(c4ccc(Cl)cc4)C3=O)CC2)c1` (configuration not stated), the inhibition is 11.2%.

For `CCCn1c(=O)c(-c2ccccc2)c(O)c2ccccc21`, the inhibition is 1.5%.

As to `CSc1ccc(CCNC(=O)C2CCN(c3nnc(-n4cccc4)s3)CC2)cc1`, the inhibition was 37%. For `CC(C)C(=O)Nc1c(C(=O)c2ccc(F)cc2)oc2ccccc12` the value was -0.2%. As for `CCCCC(=O)N1CC2(C)CN(C(=O)CCCC)CC(C)(C1)C2=O`, the inhibition is -4%. As for `Cc1cc(C(=O)Nc2ccccc2N2CCOCC2)c2ccccc2n1`, the inhibition was 58.2% (active). For `O=S(=O)(c1cccs1)N1CCc2ccccc2C1` the value was -206%. For `COc1ccc(C2=NOC3(CC(=O)N(c4ccc(C)cc4)C3=O)C2)cc1` (configuration not stated) the value was 12%.

As to `COc1ccc(CCNC(=O)CSc2nnc(-c3cccc(F)c3)o2)cc1OC`, the inhibition was 81.2% (active). For `CC(=O)c1cc2c(cc1N)OCO2`, the inhibition is 3.4%.

Take `c1ccc(C2CCC(N3CCC(N4CCCCC4)CC3)CC2)cc1` (configuration not stated): the inhibition was 11%. As for `Cc1ccc2nc(-c3ccccc3)cc(C(=O)O)c2c1`, the inhibition is 34.4%. For `CCOC(=O)N1CCC(N(CCOC)C(=O)Nc2ccc(C)c(C)c2)CC1` the value was -10.6%; for `O=C(c1ccc(S(=O)(=O)N2CCOCC2)cc1)N1CCN(c2ccccc2)CC1`, -4.5%. For `COc1ccc(OC)c(N=Cc2c(O)[nH]c3ccccc23)c1`, the inhibition is 15.1%. For `Cc1ccc(S(=O)(=O)Nc2nc3ccccc3nc2N2CCc3ccccc3C2)cc1` the value was 96% (active); for `CCCC(C(=O)N1CCOCC1)N1C(=O)C2C3C=CC(C3)C2C1=O` (configuration not stated), -2.2%; for `CC(C)CCNC(=O)CN(C(=O)Cn1nnc(-c2ccc(F)cc2)n1)C1CCCC1`, 17.3%. For the molecule `Cc1ccc(NC(=O)CN2CCc3ccccc3C2)cc1`, the inhibition was 87.4% (active). For `Cc1ccc(S/C(=N\S(=O)(=O)c2ccc(Cl)cc2)c2ccccc2)cc1` the value was 48.7%; for `Cc1nc2c(C(=O)NCc3ccc4c(c3)OCO4)c[nH]n2c(=O)c1Cc1ccccc1F`, 93.4% (active); for `CN(C)c1ccc(NC(=S)N(CCc2ccccc2)C2CC(=O)N(c3c(Cl)cccc3Cl)C2=O)cc1` (configuration not stated), 17%.

Regarding `O=S(=O)(Nc1ccc(Oc2ncccn2)c(Cl)c1)c1ccc(F)cc1`, the inhibition is 99.7% (active). As for `O=C(CSc1nnnn1C1CCCC1)Nc1ccc2c(c1)OCCO2`, the inhibition was 62.4% (active).

Take `COc1ccccc1NC(=O)c1ccc(C)s1`: the inhibition is -248%. `O=C(Cn1cncn1)N/N=C/c1c2ccccc2cc2ccccc12`: the inhibition is 63.7% (active). For `CC1Cc2ccccc2N1C(=O)Cn1cnc2ccccc2c1=O` (configuration not stated) the value was 34.6%. For `COc1ccc(NC(=O)Nc2ccc3nsnc3c2)cc1`, the inhibition was 23.7%.

For the molecule `Cc1cccc(C(=O)Nc2ccc(C(=O)/C=C/c3cccs3)cc2)c1`, the inhibition was 26.4%. For `O=C1N=C(N2CCCC2)S/C1=C\c1cccc(Br)c1` the value was -42.1%; for `COc1ccc(CCNC(=O)c2cc3sccc3n2C)cc1OC`, 26.8%; for `CC(C)NC(=O)C(=O)NCCN1CCN(S(=O)(=O)c2ccc(Cl)cc2)CC1`, 20.7%. With `CC(C)(C)C(=O)Nc1ccc(C(=O)N/N=C/c2ccccc2OC(=O)c2ccc(Cl)cc2Cl)cc1`, the inhibition is 21.5%. On to `CCN(CC(=O)Nc1ccccc1OC)C(=O)Cn1cnc2ccccc2c1=O`, for which the inhibition was 14.4%. Regarding `Cc1cc(=O)[nH]c(SCC(N)=O)c1C#N`, the inhibition was 1.6%.

For `COCCCNC(NC(=O)c1ccc(C)cc1)C(Cl)(Cl)Cl` (configuration not stated), the inhibition is 4.7%. Take `Cc1oc(-c2ccccc2Cl)[n+]([O-])c1C`: the inhibition is 7.1%. With `CC(CCO)Nc1nc2c([nH]1)c(=O)n(C)c(=O)n2C` (configuration not stated), the inhibition was 19.8%. For `Cc1cc2cc3c(cc2nc1SCC(=O)Nc1c(C)cccc1C)CCC3` the value was 61.6% (active). For `Cc1ccc(CCN2CC(C(=O)O)CC2=O)cc1` (configuration not stated) the value was 53.7% (active); for `CCOC(=O)Cn1c(N)c(C(=O)OC)sc1=S`, 57.8% (active). For `COC(=O)c1ccc(NC(=O)CSc2nnc(Cc3cccn3C)n2-c2ccc(F)cc2)cc1` the value was 19.2%; for `O=C(CSc1nc2ccccc2o1)N1CCN(c2ccccc2)CC1`, 29.7%; for `CN(CC(=O)NC1CCCCC1)S(=O)(=O)c1ccc(Br)s1`, -17.7%. On to `CC(C)c1nc(N2CCOCC2)c(C#N)c2c1COC(C)(C)C2`, for which the inhibition is 61.7% (active). Consider `CC(C)C1C2=C(CC(C)(C)CC2=O)ON1c1ccccc1` (configuration not stated), for which the inhibition was 28.7%. For `COc1ccc(Nc2ncc(C(=O)N3CCN(c4ccccc4OC)CC3)c3ccccc23)cc1` the value was 65.9% (active); for `COc1ccc2c(c1OC)C(=O)OC2Nc1nc(-c2ccccc2)cs1` (configuration not stated), 8.8%. For `CCCS(=O)(=O)N1CCC(C(=O)NCCc2ccc(OC)c(OC)c2)CC1` the value was -5.4%; for `CC(Sc1nc2ccccc2c(=O)n1Cc1ccco1)C(=O)c1ccccc1` (configuration not stated), 88.2% (active); for `COc1ccc(N2CCN(C(=O)CSc3nnc4ncccn34)CC2)cc1`, 18.5%. For the molecule `COC(C)(C)[C@]12CC(O)(C(C)C)ON1[C@H]1CCCCC1N2O` (some centres not stated), the inhibition was -1.4%. For `Cc1ccc(NC(=O)C(C)c2cccc(C(=O)c3ccccc3)c2)cc1` (configuration not stated) the value was 57.9% (active). In the case of `Cc1ccc(S(=O)(=O)N2CCOCC2)cc1C(=O)NCc1ccc(F)cc1`, the inhibition is 31.6%. For `CCOC(=O)CN1CC23C=CC(O2)C(C(=O)Nc2ccc(F)cc2)C3C1=O` (configuration not stated) the value was -21.8%.

As for `CCc1ccccc1NC(=O)CSc1nnc([C@@H](NC(=O)OC(C)(C)C)C(C)C)o1`, the inhibition is 20.3%. As for `CC1(C)CN=C(N2CCN(c3ncnc4sc5c(c34)CCCC5)CC2)S1`, the inhibition is 39.4%. Take `CCCn1c(SCC(=O)Nc2cccc(C(=O)OCC)c2)nnc1-c1ccoc1C`: the inhibition is 15.8%. As to `CCOc1nc(OCC)nc(-n2cc(-c3ccccc3)nn2)n1`, the inhibition is 15.3%.

For the molecule `O=C(NCCCCCCCCCNC(=O)C(F)(F)F)C(F)(F)F`, the inhibition is 11.2%. For the molecule `COc1ccc(CC(=O)Nc2sc(Cc3ccccc3)c(C)c2C(N)=O)cc1`, the inhibition was 20.4%. For `Cc1ccc(O)c(CNc2nc3ccccc3n2C)c1` the value was 21.9%.

For orientation: inhibition means the relative decrease from the control value, in per cent.
